Test results from PubChem BioAssay.
A number with no mark means an inactive call. Activity calls are given as the source filed them. Unless noted, no stated cut-off is given here; in the data, active means inhibition above about 25%; inactive means the rest.

Legend:
[1] = target: Nuclear receptor coactivator 1 (Homo sapiens) (UniProt Q15788); experiment: SRC1 coactivator transcriptional activity inhibitors, confirmation, cell-based, luminescence, quadruplicate (AID 588820;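 active means mean inhibition above 46.68%, the untreated control wells mean plus 3 SD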;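 further: 0% = DMSO wells and 100% = gossypol 36 µM treated wells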); conditions: HEK293 GAL4-SRC1 luciferase reporter, at 3.6 µM, stronger effect = higher value
[2] = VP16 transactivation inhibitors, counter-screen for SRC1 inhibitor project, cell-based, luminescence, high throughput (AID 588824); conditions: cell-based VP16 transactivation luciferase luminescence; at 3.6 µM; stronger effect = higher value

Nuclear receptor coactivator 1 (Homo sapiens), sequence (Q15788 whole entry, looked up, the tested form may be a part): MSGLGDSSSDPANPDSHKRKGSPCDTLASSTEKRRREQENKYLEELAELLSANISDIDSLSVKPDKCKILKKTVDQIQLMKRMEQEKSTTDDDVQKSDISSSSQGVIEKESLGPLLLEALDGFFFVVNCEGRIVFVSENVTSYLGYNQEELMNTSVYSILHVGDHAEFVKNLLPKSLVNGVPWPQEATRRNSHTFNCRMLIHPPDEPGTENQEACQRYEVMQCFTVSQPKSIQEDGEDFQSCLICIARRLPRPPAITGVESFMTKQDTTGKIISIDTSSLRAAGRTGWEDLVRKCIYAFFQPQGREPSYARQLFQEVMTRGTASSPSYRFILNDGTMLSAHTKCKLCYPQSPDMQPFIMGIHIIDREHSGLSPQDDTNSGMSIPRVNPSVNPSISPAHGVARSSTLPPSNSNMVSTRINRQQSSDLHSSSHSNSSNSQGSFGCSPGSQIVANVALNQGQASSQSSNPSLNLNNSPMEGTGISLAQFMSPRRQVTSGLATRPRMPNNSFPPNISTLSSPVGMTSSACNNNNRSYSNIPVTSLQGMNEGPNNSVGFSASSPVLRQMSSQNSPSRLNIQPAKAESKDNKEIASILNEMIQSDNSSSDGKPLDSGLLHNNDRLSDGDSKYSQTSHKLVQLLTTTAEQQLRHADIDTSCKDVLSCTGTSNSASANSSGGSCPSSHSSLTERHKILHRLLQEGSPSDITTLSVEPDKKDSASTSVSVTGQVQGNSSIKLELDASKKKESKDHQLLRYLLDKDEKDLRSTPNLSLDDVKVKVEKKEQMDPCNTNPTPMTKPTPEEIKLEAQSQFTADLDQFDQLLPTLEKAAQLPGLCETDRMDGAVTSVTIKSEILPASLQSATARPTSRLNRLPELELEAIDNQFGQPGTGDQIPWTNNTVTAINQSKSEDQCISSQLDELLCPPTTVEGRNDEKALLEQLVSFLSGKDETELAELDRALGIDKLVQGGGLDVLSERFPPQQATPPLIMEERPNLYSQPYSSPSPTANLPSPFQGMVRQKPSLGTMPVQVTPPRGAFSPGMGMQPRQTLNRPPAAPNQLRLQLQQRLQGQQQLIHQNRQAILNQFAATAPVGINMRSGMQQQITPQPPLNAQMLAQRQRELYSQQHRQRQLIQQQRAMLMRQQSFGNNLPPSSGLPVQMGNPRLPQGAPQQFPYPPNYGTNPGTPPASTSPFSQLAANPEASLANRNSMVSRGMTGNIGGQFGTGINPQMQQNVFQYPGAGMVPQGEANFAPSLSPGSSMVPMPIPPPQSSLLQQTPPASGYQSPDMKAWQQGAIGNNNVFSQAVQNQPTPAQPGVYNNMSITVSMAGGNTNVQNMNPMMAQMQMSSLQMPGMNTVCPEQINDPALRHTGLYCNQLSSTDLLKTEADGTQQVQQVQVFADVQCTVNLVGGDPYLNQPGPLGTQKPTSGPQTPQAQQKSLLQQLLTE

## COc1ccc(-c2cc(N3C(=O)Nc4ccccc4N3O)n[nH]2)c(OC)c1
[1]
  inhibition: 25.8%
[2]
  inhibition: 20.1%

## CCC(C)OC(=O)C[N+](C)(C)CCOC1CC2CCC1(C)C2(C)C (centres undefined)
[1]
  inhibition: 5.52%
[2]
  inhibition: 2.28%

## O=C(Cc1ccsc1)N1CCN(S(=O)(=O)c2cc(C(F)(F)F)cc(C(F)(F)F)c2)CC1
[1]
  inhibition: -14.2%
[2]
  inhibition: 0.11%

## Cc1cccc(NC(=O)CSCC(=O)N2CCN(Cc3ccc4c(c3)OCO4)CC2)c1
[1]
  inhibition: 2.48%
[2]
  inhibition: 1.12%

## Cc1c(/C(O)=C2\C(=O)C(=O)N(CCCN(C)C)C2c2ccccc2)cnn1-c1ccccc1 (centres undefined)
[1]
  inhibition: 6.48%
[2]
  inhibition: -4.83%

## COCCn1c(C)cc(/C=C2/NC(=O)N(c3cccc(Cl)c3)C2=O)c1C
[1]
  inhibition: -34.5%
[2]
  inhibition: -40.5%

## Cn1c(N)c(C(=O)CSc2nn(-c3ccccc3)c(=S)s2)c(=O)n(C)c1=O
[1]
  inhibition: 8.31%
[2]
  inhibition: 17.7%

## CCCCC(=O)Nc1cccn2ncnc12
[1]
  inhibition: 24.7%
[2]
  inhibition: 14.8%

## CCOc1ccc(-c2nnc3ccc(SCC(=O)NCc4ccco4)nn23)cc1
[1]
  inhibition: -6.9%
[2]
  inhibition: -3.63%

## c1ccc2c(c1)ccc1ncccc12
[1]
  inhibition: 1.02%
[2]
  inhibition: 6.62%

## CN1CCN(CCC(=O)N/N=C/c2cc3c(cc2[N+](=O)[O-])OCO3)CC1
[1]
  inhibition: -2.3%
[2]
  inhibition: -2.21%

## CCC(C(=O)OCC(=O)Nc1cc(Cl)cc(Cl)c1)c1ccccc1 (centres undefined)
[1]
  inhibition: -0.98%
[2]
  inhibition: -3.53%

## CCN1CCS/C1=C/C=C/C1=[N+](CC)CCS1
[1]
  inhibition: -22.7%
[2]
  inhibition: 47% (active)

## O=C(Nc1ccccc1N1CCOCC1)c1cc(-c2ccncc2)nc2ccccc12
[1]
  inhibition: -29.7%
[2]
  inhibition: 2.98%

## O=C(CCC(=O)Nc1ccc(Br)cc1)N/N=C/c1ccccc1O
[1]
  inhibition: 29.2%
[2]
  inhibition: 22.2%

## COc1ccc(NC(=O)c2ccccc2Cl)cc1NC(=O)CN1CCOCC1
[1]
  inhibition: -11.8%
[2]
  inhibition: -7.93%

## O=C1NCCc2c1[nH]c1ccc([N+](=O)[O-])cc21
[1]
  inhibition: 23.1%
[2]
  inhibition: 18.1%

## COc1ccc(Oc2nc3c(c(=O)n(C)c(=O)n3C)n2C)cc1
[1]
  inhibition: 24.8%
[2]
  inhibition: 16.6%

## COC(=O)c1ccsc1NC(=O)CN1CCN(c2ncccn2)CC1
[1]
  inhibition: -31.8%
[2]
  inhibition: -17.6%

## Cc1cc(NC(=O)C(Cl)c2ccccc2)no1 (centres undefined)
[1]
  inhibition: -11.5%
[2]
  inhibition: 3.89%

## Cc1nnc(N2CCCC(C(=O)NCc3ccc(OC(C)C)cc3)C2)c2nn(-c3ccccc3)c(C)c12 (centres undefined)
[1]
  inhibition: -12.5%
[2]
  inhibition: -13.1%

## Cc1cccc(NC(=O)CSc2nnc(NC(=O)C3CC3)s2)c1C
[1]
  inhibition: -3.25%
[2]
  inhibition: 6.7%

## Cc1cc(C)c2nc(NNC(=O)c3ccc(S(=O)(=O)N4CC(C)CC(C)C4)cc3)sc2c1 (centres undefined)
[1]
  inhibition: 32.4%
[2]
  inhibition: 30.2% (active)

## COc1ccccc1-c1cccc(-c2nc(C(=O)N3CCCCC3)cc3c2[C@H](CCO)N(S(=O)C(C)(C)C)C3)c1 (some centres undefined)
[1]
  inhibition: -56.9%
[2]
  inhibition: -21.5%

## COc1cc(S(=O)(=O)NCc2ccccc2Cl)ccc1-n1cnnn1
[1]
  inhibition: -9.68%
[2]
  inhibition: -5.92%

## O=C1C2C3C=CC(C3)C2C(=O)N1CN(Cc1ccccc1)CN1C(=O)C2C3C=CC(C3)C2C1=O (centres undefined)
[1]
  inhibition: -20.9%
[2]
  inhibition: -14.3%

## CC(C)N1C(=O)c2ccccc2N(Cc2ccccc2)S1(=O)=O
[1]
  inhibition: -4.94%
[2]
  inhibition: 1.81%

## CCC(Cc1ccccc1)NC(=O)CCNS(=O)(=O)c1cc(Br)cnc1N (centres undefined)
[1]
  inhibition: 0.75%
[2]
  inhibition: 5.04%

## COc1cc(C(=O)O)cc(NC(=O)c2ccco2)c1OC
[1]
  inhibition: -9.74%
[2]
  inhibition: 2.33%

## Cc1cc(Br)cn2c(Cc3ccsc3)c(-c3ccc(F)cc3)nc12
[1]
  inhibition: 6.68%
[2]
  inhibition: -0.27%

## O=C1/C(=N\S(=O)(=O)c2cccs2)C([n+]2ccccc2)=C([O-])c2ccccc21
[1]
  inhibition: -4.31%
[2]
  inhibition: 6.99%

## C[C@H]1CN([C@@H](C)CO)C(=O)CCCn2nncc2CO[C@H]1CN(C)C(=O)C1CCCCC1
[1]
  inhibition: -19.8%
[2]
  inhibition: -11.3%

## O=c1ccc2c(ccc3ncccc32)o1
[1]
  inhibition: 18.8%
[2]
  inhibition: 8.67%

## O=C(O)CNC(=O)c1cccc(C(F)(F)F)c1
[1]
  inhibition: -9.63%
[2]
  inhibition: -6.05%

## CCc1c(C)nc2c(C)cccc2c1SCCC#N
[1]
  inhibition: 24.9%
[2]
  inhibition: 8.27%

## COc1ccccc1CCC(=O)Nc1cccc(S(=O)(=O)N2CCCCCC2)c1
[1]
  inhibition: -1.96%
[2]
  inhibition: -7.85%

## COc1ccc(OC)c(S(=O)(=O)NCC(c2ccc3c(c2)OCO3)N2CCOCC2)c1 (centres undefined)
[1]
  inhibition: -16.7%
[2]
  inhibition: -6.55%
